The values that follow come from the supplement of paper PMC10646978.

Holding throughout (details): modulator concentration 10 µM
For assay [1], the system named is RAW-Dual (murine macrophage reporter line). Put plainly: NF-kB reporter (SEAP) activity fold change vs agonist alone; higher = enhanced NF-kB activity. In short, it runs like this: (§1)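 RAW-Dual murine macrophage reporter cells were seeded at 50 000 per well in 384-well plates and pre-incubated 1 hour at 37 °C with compound pin-transferred to 10 μM final. After 1 hour, a PRR agonist was added and cells incubated overnight. Supernatant NF-κB (SEAP, QUANTI-Blue, 620 nm absorbance) and IRF (Lucia luciferase, QUANTI-Luc, luminescence) signals were divided by the mean agonist-only control on the same plate to give fold change. Two replicate plates were averaged, with errors by propagation.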

For assay [2] the test system is unchanged. The experiment in a line: IRF reporter (Lucia luciferase) activity fold change vs agonist alone; higher = enhanced IRF activity. In short, it runs like this: as §1
For assay [3] the test system is unchanged. Put plainly: viability score (confluency relative to resting cells, overnight) (fraction); higher = more viable, active = viable (0.7 or more). In short, it runs like this: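 Two confluency masks, generated with IncuCyte software over all imaged wells, were applied to IncuCyte images of RAW-Dual macrophages. The cells, in 384-well plates, had been exposed overnight to 10 μM final compound. The viability score is confluency as a fraction of resting cells, and a compound met the cutoff only with both masks above 70% of resting cells.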

Where [4] appears, read: agonist: CpG ODN 1826 0.5 ug/mL.

± gives the standard deviation.

For `CN(C)CCC=C1c2ccccc2C=Cc2ccccc21.Cl`, the NF-kB reporter was determined as 0.43 ± 0.079 in assay [1] (setting [4]), 1.25 ± 0.15 in assay [1] (agonist: LPS 0.1 ug/mL) and 1.13 ± 0.069 in assay [1] (agonist: MPLA […]). The IRF reporter in assay [2] (agonist: 3'3'-cGAMP 10 ug/mL) is 0.406 ± 0.019; in assay [2] (agonist: LPS 0.1 ug/mL), 1.61 ± 0.14; in assay [2] (agonist: MPLA […]) it was 1.18 ± 0.13. The viability score in assay [3] is 0.918 (active).

Regarding `CC(=O)c1cc(Cl)ccc1OC(=O)c1ccccc1Cl`, the figures for the NF-kB reporter in assay [1] (setting [4]), in assay [1] (agonist: LPS 0.1 ug/mL) and in assay [1] (agonist: MPLA […]) were 0.767 ± 0.07, 0.803 ± 0.051 and 0.757 ± 0.062, respectively. Besides, the IRF reporter in assay [2] (agonist: 3'3'-cGAMP 10 ug/mL) was found to be 0.543 ± 0.025; in assay [2] (agonist: LPS 0.1 ug/mL), 1.63 ± 0.12; in assay [2] (agonist: MPLA […]), 1.8 ± 0.24. Moreover, the viability score in assay [3] was 0.987 (active).

Consider `CC(C)CN(CC(O)C(Cc1ccccc1)NC(=O)OC1COC2OCCC12)S(=O)(=O)c1ccc(N)cc1` (stereo unspecified) [Prestw-1802], for which the NF-kB reporter was 1.53 ± 0.34 in assay [1] (setting [4]), 1.52 ± 0.14 in assay [1] (agonist: LPS 0.1 ug/mL) and 1.84 ± 0.15 in assay [1] (agonist: MPLA […]). In addition, the figures for the IRF reporter in assay [2] (agonist: 3'3'-cGAMP 10 ug/mL), in assay [2] (agonist: LPS 0.1 ug/mL) and in assay [2] (agonist: MPLA […]) were 0.872 ± 0.069, 0.827 ± 0.22 and 0.953 ± 0.14, respectively. In addition, the viability score in assay [3] was 0.981 (active).

In the case of `Cc1ccc(C(C)C)c(Oc2ccccc2NC(=O)c2cc(I)cc(I)c2O)c1`, the NF-kB reporter in assay [1] (setting [4]) was 0.995 ± 0.066; in assay [1] (agonist: LPS 0.1 ug/mL), 0.985 ± 0.082; in assay [1] (agonist: MPLA […]), 0.924 ± 0.071. Moreover, the IRF reporter in assay [2] (agonist: 3'3'-cGAMP 10 ug/mL) is 0.915 ± 0.035; in assay [2] (agonist: LPS 0.1 ug/mL) it was 1.44 ± 0.092; in assay [2] (agonist: MPLA […]), 1.27 ± 0.25. For the same compound, in assay [3], the viability score is 1 (active).

Take `CN(C)[C@@H]1C(O)=C(C(N)=O)C(=O)[C@@]2(O)C(O)=C3C(=O)c4c(O)ccc(Cl)c4[C@@H](O)[C@H]3C[C@@H]12.Cl`: the NF-kB reporter was 1.29 ± 0.098 in assay [1] (setting [4]), 0.965 ± 0.055 in assay [1] (agonist: LPS 0.1 ug/mL) and 1.17 ± 0.038 in assay [1] (agonist: MPLA […]). In addition, the IRF reporter in assay [2] (agonist: 3'3'-cGAMP 10 ug/mL) was 0.728 ± 0.048; in assay [2] (agonist: LPS 0.1 ug/mL) it was 0.971 ± 0.068; in assay [2] (agonist: MPLA […]), 0.828 ± 0.12. The viability score in assay [3] was 0.984 (active).

Regarding `Cc1ccccc1C(=O)Nc1ccc(C(=O)N2CCCC(N(C)C)c3ccccc32)cc1` (stereo unspecified), the figures for the NF-kB reporter in assay [1] (setting [4]), in assay [1] (agonist: LPS 0.1 ug/mL) and in assay [1] (agonist: MPLA […]) were 1.05 ± 0.27, 1 ± 0.05 and 0.929 ± 0.065, respectively. The figures for the IRF reporter in assay [2] (agonist: 3'3'-cGAMP 10 ug/mL), in assay [2] (agonist: LPS 0.1 ug/mL) and in assay [2] (agonist: MPLA […]) were 0.94 ± 0.046, 1.15 ± 0.18 and 1.17 ± 0.13, respectively. Further, the viability score in assay [3] was 1 (active).

`C#CC1(O)CCC2C3CCC4=Cc5oncc5CC4(C)C3CCC21C` (stereo unspecified): the NF-kB reporter was 1.26 ± 0.31 in assay [1] (setting [4]), 1.27 ± 0.094 in assay [1] (agonist: LPS 0.1 ug/mL) and 1.2 ± 0.082 in assay [1] (agonist: MPLA […]). Also, the IRF reporter in assay [2] (agonist: 3'3'-cGAMP 10 ug/mL) amounted to 0.787 ± 0.046; in assay [2] (agonist: LPS 0.1 ug/mL) it was 1.35 ± 0.2; in assay [2] (agonist: MPLA […]), 1.56 ± 0.15. In assay [3], the viability score was 0.958 (active).

With `COc1ccc2[nH]c(S(=O)Cc3ncc(C)c(OC)c3C)nc2n1` (stereo unspecified) [Prestw-1351], the results for the NF-kB reporter in assay [1] (setting [4]), in assay [1] (agonist: LPS 0.1 ug/mL) and in assay [1] (agonist: MPLA […]) were 0.872 ± 0.15, 1.15 ± 0.16 and 0.994 ± 0.11, respectively. Besides, the IRF reporter in assay [2] (agonist: 3'3'-cGAMP 10 ug/mL) worked out at 0.819 ± 0.029; in assay [2] (agonist: LPS 0.1 ug/mL) it was 1.11 ± 0.14; in assay [2] (agonist: MPLA […]), 1.24 ± 0.13. The viability score in assay [3] is 0.974 (active).

`CC(NC(=O)c1nc2ccccc2[nH]1)c1ccc(Br)cc1` (stereo unspecified): the values for the NF-kB reporter in assay [1] (setting [4]), in assay [1] (agonist: LPS 0.1 ug/mL) and in assay [1] (agonist: MPLA […]) were 1.07 ± 0.11, 0.938 ± 0.061 and 0.985 ± 0.047, respectively. For the same compound, the IRF reporter was 1 ± 0.14 in assay [2] (agonist: 3'3'-cGAMP 10 ug/mL), 1 ± 0.073 in assay [2] (agonist: LPS 0.1 ug/mL) and 1.13 ± 0.19 in assay [2] (agonist: MPLA […]). Besides, in assay [3], the viability score was 1 (active).

For the compound `CC1=C(C(=O)OCc2ccc3c(c2)OCO3)C(c2ccc(Cl)c(Cl)c2)NC(=O)N1` (stereo unspecified), the NF-kB reporter in assay [1] (setting [4]) is 1.04 ± 0.17; in assay [1] (agonist: LPS 0.1 ug/mL) it was 1.13 ± 0.083; in assay [1] (agonist: MPLA […]) it was 1.11 ± 0.1. The values for the IRF reporter in assay [2] (agonist: 3'3'-cGAMP 10 ug/mL), in assay [2] (agonist: LPS 0.1 ug/mL) and in assay [2] (agonist: MPLA […]) were 0.458 ± 0.025, 0.712 ± 0.093 and 0.772 ± 0.15, respectively. The viability score in assay [3] is 1.01 (active).

For `COc1ccc(CCNc2cc(C)nc3cc(-c4ccc(OC)c(OC)c4)nn23)cc1OC`, the figures for the NF-kB reporter in assay [1] (setting [4]), in assay [1] (agonist: LPS 0.1 ug/mL) and in assay [1] (agonist: MPLA […]) were 1.18 ± 0.067, 1.13 ± 0.086 and 1.27 ± 0.035, respectively. Also, the IRF reporter in assay [2] (agonist: 3'3'-cGAMP 10 ug/mL) was 0.733 ± 0.026; in assay [2] (agonist: LPS 0.1 ug/mL) it was 0.978 ± 0.073; in assay [2] (agonist: MPLA […]) it was 1.13 ± 0.11. The viability score in assay [3] is 1 (active).

Turning to `CC(C)(C)NCC(=O)Nc1ccc(S(N)(=O)=O)cc1`, the NF-kB reporter in assay [1] (setting [4]) was found to be 0.762 ± 0.061; in assay [1] (agonist: LPS 0.1 ug/mL), 0.821 ± 0.064; in assay [1] (agonist: MPLA […]), 1.06 ± 0.091. Moreover, the values for the IRF reporter in assay [2] (agonist: 3'3'-cGAMP 10 ug/mL), in assay [2] (agonist: LPS 0.1 ug/mL) and in assay [2] (agonist: MPLA […]) were 1.02 ± 0.049, 1.52 ± 0.098 and 1.7 ± 0.2, respectively. Moreover, the viability score in assay [3] was 0.997 (active).

As to `COc1ccc(CCNC(=O)NCc2nn(C3CCCC3)c3c2CCCC3)cc1`, the NF-kB reporter stood at 0.854 ± 0.037 in assay [1] (setting [4]), 1.04 ± 0.12 in assay [1] (agonist: LPS 0.1 ug/mL) and 1.12 ± 0.08 in assay [1] (agonist: MPLA […]). The figures for the IRF reporter in assay [2] (agonist: 3'3'-cGAMP 10 ug/mL), in assay [2] (agonist: LPS 0.1 ug/mL) and in assay [2] (agonist: MPLA […]) were 0.726 ± 0.057, 1.13 ± 0.18 and 1.15 ± 0.27, respectively. Also, the viability score in assay [3] was 0.983 (active).
